Measurements published in PMC12864922, “TDP-43 directly inhibits mRNA accumulation in neurites through modulation of mRNA stability”.
The full ranking holds about 9,900 sequences; the median of “r (bound/input frequency ratio)” is about 0.7, and the highest 2% start at about 6.5. Shown is part of a subset that was picked to be rich in the highest values.

B1: ENSMUSG00000032194.73|Kank2|146:150 (ssRNA)
RNA: GGGAGUUCUACAGUCCGACGAUCGCUUCGAUAUCCGCAUGCUAUUUGAAUGUCACUGGAAUGUUACAGUGUCUAUUGUCUCCUCAUCUUUACAGCAGGUCUCCACAAAGCCUGCUCACCACCCUUUGUCACCUCAUUUCAUUGUCUAGUGUACAAUAGGGUCUUGUCCACUGCCCUCCACCUCCAGACACACACUUCAGGGCCUGGGGUGUCUCUUGUGAUUGCUUUACAGAAUAAGAUUGCCGUACCUUAGCCGCCUGCCUCCAGUCAGAAAGCAGUGUUUUCAUUUGCCUUUUUCCUUUCUCUCUUGCGGUCGCACUAGUGUGGAAUUCUCGGGUGUCAAGG
B2: ENSMUSG00000058297.497|Spock2|151:155 (ssRNA)
RNA: GGGAGUUCUACAGUCCGACGAUCGCUUCGAUAUCCGCAUGCUAGGUUGGAGAGAGUAAAUGUGCCUUGAGAGACCACUCAGAGGUCCCAGGAGGAACGGGGGCGGGGCUUAGCCUGGGAGUUCUGGCAGGAGGCAAAGUUGGUGAGAGUCCUGGGACAUCUUACCCCCAGUGUUCCACAGGAGUCGUGACCACCACACAUGGGUGGGCACAGGUCUGCCUUGCUCCAGCCCCCUCCCUUGGUUUCUGUUGGUACCCAUUUGGCUUUUAUCUGCUUUCUGCUUCACCACUAAGUGCGUAGGUGGCUCUUGCGGUCGCACUAGUGUGGAAUUCUCGGGUGUCAAGG
B3: ENSMUSG00000061578.971|Ksr2 (ssRNA)
RNA: GGGAGUUCUACAGUCCGACGAUCGCUUCGAUAUCCGCAUGCUAGGAAGGUAGUUUUCCCCCAGAAAGUCCCUUCUAAUAAACAUUGAUGACUUUAGAAUCCAUGACUCAGAAUUUUCCAGAGACCCAAUCCCUCGGGGUCCACUUAGUGAUGGGACCAUACAAGAGUUUAUUUCCAAUUAGAGAAUUGGGUCAACUGGGAAAGGCUUCUUUCCUGGUAACCCUGCUACUGAUACUAUGUUGAAACAGGAAUCGACUCUAACUGCUUUUUGGCCUCUUCCCUGCACGGGAGUCUCAAAAUCAAGCUCUUGCGGUCGCACUAGUGUGGAAUUCUCGGGUGUCAAGG
B4: ENSMUSG00000058297.456|Spock2 (ssRNA)
RNA: GGGAGUUCUACAGUCCGACGAUCGCUUCGAUAUCCGCAUGCUAUCACACAGGUCAGAUUAUUGUCGGUCCUGCGGGCCUCAUCCUUGAAUAAGCUGCCUGCCCAGUUCCUCCAUCCGUGUUCCUGCCUGCUCCCGUUCCCUUGUUGCGGGCAGGAGAGGUAGGGCUGUGUUGGAAAGAGUUCAACCAAAUUACGGCAGCACCACAUCUUGCCGAGCCCUGGAGCUGCCCUACUAAGAGCCUCCUUAGCCCUGGGUGCUGGGAAGGAUGGUGUACGUUGGGGAAGUUUGAGGUUGGAGAGAGUACUCUUGCGGUCGCACUAGUGUGGAAUUCUCGGGUGUCAAGG

target: TDP-43 (Homo sapiens, UniProt Q13148 1-414); experiment: RNA Bind-n-Seq with designed 260-mer pool; 25 mM Tris-HCl, 150 mM KCl, 3 mM MgCl2, BSA (printed 500 mg/mL), 20 units/mL SUPERase IN; pH not stated; 500 nM RNA pool, 1 h, 4 C; TDP-43 5, 50, 500 nM; high values mean tight binding; conditions: protein: recombinant; tags: SBP (GST cleaved off with PreScission; pGEX-GST-SBP)
Sequence (Q13148 whole entry): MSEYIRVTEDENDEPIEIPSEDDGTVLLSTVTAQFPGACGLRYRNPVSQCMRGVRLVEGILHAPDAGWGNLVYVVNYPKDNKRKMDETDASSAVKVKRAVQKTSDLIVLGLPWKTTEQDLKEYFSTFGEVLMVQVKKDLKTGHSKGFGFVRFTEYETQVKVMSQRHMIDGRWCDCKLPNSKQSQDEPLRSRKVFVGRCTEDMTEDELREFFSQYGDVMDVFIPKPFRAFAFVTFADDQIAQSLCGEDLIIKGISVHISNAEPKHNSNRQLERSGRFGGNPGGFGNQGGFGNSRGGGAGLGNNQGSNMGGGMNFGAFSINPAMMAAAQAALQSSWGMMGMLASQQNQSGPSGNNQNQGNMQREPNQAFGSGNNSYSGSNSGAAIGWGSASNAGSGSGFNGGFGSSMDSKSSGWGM
How it was run: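 For each oligo, R gives binding as its mapped-read-normalized abundance after pulldown divided by its abundance in input. Bead-captured SBP-tagged TDP-43 (5, 50 or 500 nM) was incubated with 500 nM of an in vitro-transcribed 260-nt 3′ UTR oligo pool for 1 h at 4 °C in 25 mM Tris-HCl, 150 mM KCl, 3 mM MgCl2, BSA and SUPERase IN on streptavidin beads. Washed, biotin-eluted RNA was reverse transcribed, PCR-amplified and sequenced.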

Binder | binding signal
B1 | 1.55 R (bound/input frequency ratio)
B2 | 2.24 R (bound/input frequency ratio)
B3 | 0.299 R (bound/input frequency ratio)
B4 | 0.782 R (bound/input frequency ratio)
